Results taken from PubChem BioAssay AID463173 (ICCB-Longwood Screening Facility, Harvard Medical School, 2010).
Among all 52,000 compounds or so, about 4,300 (8.3%) were called active. The entries come from a sample that favours actives as a whole. Values without a mark were called inactive. Rule as the data show it: active = survival mostly below about 52% (no sharp cut-off); inactive = mostly above about 56%.

These molecules were tested on DeltatarO mutant (assay: S. aureus survival, RN4220 and DeltatarO strains – OD600, teichoic acid synthesis inhibitors, primary screen (AID 463173)). Conditions: S. aureus RN4220 wild type/DeltatarO growth, OD600, 18 h, hits give low values, screened at 18.75 µg/mL (by protocol).

Compared with `COc1ccc(-c2csc3nc(-c4ccc(F)cc4)oc(=O)c23)cc1`, `CNC(=O)c1cc(-c2ccc(OC)cc2)nc2ccccc12` is higher in survival: 61% for the first, 77% for the second.

First: O=C(NCc1ccc2c(c1)OCO2)c1ccc2c(c1)N(Cc1cccc(Cl)c1)C(=O)c1ccccc1S2
Second: Cc1cccc(C(=O)N2CCc3cc(CNC(=O)CCc4ccccc4)ccc32)c1
The survival of the first is higher: 84% for the first, 60% for the second.

Compared with `O=C(NCc1cccs1)C1CCN(C(=O)N2CCOc3ccccc32)CC1`, `CC(C)(C)OC(=O)N1CCC(c2c(C(=O)NC3CCCCC3)cnn2-c2cccc(F)c2)CC1` is higher in survival: 107% for the first, 128% for the second.

Going from `Cc1cc(C)cc(NS(=O)(=O)c2cc3[nH]c(=O)c(=O)[nH]c3cc2C)c1` to `COc1ccc(NS(=O)(=O)c2cc3[nH]c(=O)c(=O)[nH]c3cc2C)cc1Cl`, the survival rises from 87% to 94%.

Compared with `O=C1C2C(C(=O)N1CCO)C1C=CC2C12CC2` (stereo not given), `Cn1c(=O)[nH]c(=O)c2c1nc(NCCO)n2CC(O)COc1ccccc1` (stereo not given) is higher in survival: 100% for the first, 165% for the second.

First: CCOc1ccccc1CNC(=O)c1[nH]c2ccccc2c1Sc1ccccc1
Second: Cc1ccc(-c2cc(C(=O)NCCc3ccccc3)c3ccccc3n2)cc1C
The survival of the first is lower: 72% for the first, 88% for the second.

First: COc1cccc(NC(=O)/C(C#N)=C\c2cn(Cc3ccc(C)cc3)c3ccccc23)c1
Second: COc1ccc(C(=O)COC(=O)c2cc(-c3ccccc3)nc3c(C)cccc23)cc1
The survival of the first is higher: 90% for the first, 64% for the second.

Going from `COC(=O)c1c(NC(=O)Cc2cccs2)sc2c1CCCC2` to `COC(=O)c1c(NC(=O)c2ccc(Cl)c(Cl)c2)sc2c1CCCC2`, the survival falls from 119% to 63%.

Going from `CCOC(=O)c1sc(NC(=O)C(C)Oc2ccc(OC)cc2)c(C(=O)OCC)c1C` (stereo not given) to `COC(=O)c1c(NC(=O)COc2ccc(OC)cc2)sc2c1CCC(C)C2` (stereo not given), the survival falls from 73% to 66%.

Going from `COC(=O)c1c(NC(=O)C(C)Oc2ccc(Cl)cc2Cl)sc2c1CCCC2` (stereo not given) to `Cc1cc(OC(C)C(=O)Nc2sc3c(c2C(N)=O)CCCC3)ccc1Cl` (stereo not given), the survival rises from 46% to 59%.

Compared with `COC(=O)c1c(NC(=O)COc2cc(C)ccc2C(C)C)sc2c1CCC(C)C2` (stereo not given), `COC(=O)c1c(NC(=O)COc2ccc(C(C)C)cc2)sc2c1CCCC2` is lower in survival: 61% for the first, 47% for the second.

Going from `COC(=O)c1c(NC(=O)COc2cc(C)c(Cl)c(C)c2)sc2c1CCCC2` to `CCOC(=O)c1c(NC(=O)COc2c(C)cc(Cl)cc2Cl)sc2c1CCCC2`, the survival falls from 147% to 53%.

Going from `COC(=O)c1c(NC(=O)Nc2ccc(Cl)cc2)sc(C)c1C` to `COC(=O)c1c(NC(=O)c2ccccc2C(=O)O)sc2c1CCCC2`, the survival rises from 74% to 92%.

Going from `Cc1ccc(S(=O)(=O)N2CCN(C(=O)c3c(C)nn(-c4ccccc4)c3Cl)CC2)cc1` to `CN(Cc1ccccc1)S(=O)(=O)c1ccc(F)c(C(=O)Nc2cccc(Cl)c2Cl)c1`, the survival rises from 63% to 134%.

Going from `O=C(O)CCNC(=O)c1ccc(Br)o1` to `O=C(NCCc1ccc(Cl)cc1)c1ccco1`, the survival rises from 72% to 98%.

First: Cc1ccccc1Nc1c(-c2ccc(N3CCOCC3)cc2)nc2ncccn12
Second: O=c1c(S(=O)(=O)c2ccccc2)cn(Cc2cccc(F)c2)c2cc(N3CCOCC3)c(F)cc12
The survival of the first is higher: 83% for the first, 78% for the second.

Compared with `Cc1cccc(C)c1NC(=O)CN(C)S(=O)(=O)c1ccc2c(c1)n(C)c(=O)c(=O)n2C`, `CCN(C(=O)CN(C)S(=O)(=O)c1ccc2c(c1)c(=O)n(C)c(=O)n2C)c1ccc(OC)cc1` is higher in survival: 89% for the first, 90% for the second.

First: COc1ccc(Cl)cc1NC(=O)c1c(NCc2ccc(C)o2)sc2c1CCCC2
Second: CCOc1ccccc1NC(=O)c1c(NC(=O)C(C)Oc2ccc(Cl)cc2)sc2c1CCCCC2 (stereo not given)
The survival of the first is lower: 74% for the first, 83% for the second.

Compared with `COc1ccc(Cl)cc1N(C)C(=O)c1ccc2c(=O)n3c(nc2c1)CCCCC3`, `CCOc1ccccc1NC(=O)c1c(NC(=O)C(C)Oc2cccc(Cl)c2)sc2c1CCCCC2` (stereo not given) is lower in survival: 76% for the first, 64% for the second.

Compared with `N#Cc1ccc(NC2=NS(=O)(=O)c3ccccc32)cc1`, `CCOC(=O)CN1C(=O)N(c2ccc(C)c(C)c2)S(=O)(=O)c2ccccc21` is higher in survival: 68% for the first, 80% for the second.

Going from `CCNC(=O)c1c(NC(=O)COc2ccc(F)cc2)sc2c1CCCC2` to `COC(=O)c1c(NC(=O)c2ccc(OC)cc2OC)sc2c1CCCCC2`, the survival falls from 59% to 47%.

First: OP(Oc1ccccc1)(Oc1ccccc1)=P(O)(Oc1ccccc1)Oc1ccccc1
Second: Cc1ccc(C(=O)COC(=O)c2cc(-c3ccccc3)nc3ccccc23)cc1C
The survival of the first is lower: 97% for the first, 125% for the second.

First: COc1ccc(OC)c(Nc2ncc3c(n2)CCN(Cc2cc(OC)c(OC)c(OC)c2)C3)c1
Second: COC(=O)c1cc(-c2ccc(OC)c(OC)c2)nc2ccccc12
The survival of the first is higher: 81% for the first, 72% for the second.

Compared with `CC(C)OCCCNC(=O)CN1C(=O)COc2ccc(S(=O)(=O)N3CCOCC3)cc21`, `CCOCCCNC(=O)c1c[nH]c2ccc(S(=O)(=O)N(C)c3ccc(Cl)cc3F)cc2c1=O` is higher in survival: 79% for the first, 124% for the second.

Compared with `COC(=O)c1cc(NC(=O)c2sc3ncn(Cc4cccc(F)c4)c(=O)c3c2C)cc(C(=O)OC)c1`, `CCc1cccc(NC(=O)Cn2nc3c4cc(F)ccc4n(Cc4cccc(C)c4)cc-3c2=O)c1` is lower in survival: 92% for the first, 84% for the second.

Compared with `COc1ccc(-c2cc(C(=O)Oc3ccc(Br)cc3)c3ccccc3n2)cc1`, `Cc1ccc(C(=O)COC(=O)c2cc(-c3ccc(Cl)cc3)nc3ccccc23)cc1` is higher in survival: 48% for the first, 136% for the second.

Going from `COc1ccc(C(=O)COC(=O)c2cc(-c3cccs3)nc3ccccc23)cc1` to `COC(=O)c1ccccc1NC(=O)Cn1c(CCC(=O)O)ccc1-c1cccs1`, the survival falls from 58% to 54%.

Compared with `CCn1cc(C(=O)OCC(=O)Nc2cccc(C(C)=O)c2)c(=O)c2ccc(C)nc21`, `COc1ccc(-c2ccc(CCC(=O)O)n2CC(=O)Nc2cccc(Cl)c2C)cc1` is lower in survival: 84% for the first, 46% for the second.

Going from `CCC(O)(CCN1CCCCC1)c1ccccc1` (stereo not given) to `COc1ccc(NC(=O)Cn2c(CCC(=O)O)ccc2-c2ccccc2)cc1Cl`, the survival falls from 80% to 61%.

First: Cc1cc(C)cc(N(CC(=O)NCc2ccco2)C(=O)c2snc(C(N)=O)c2N)c1
Second: CC(=O)CSc1nnc2cc(C)c3cc(C)cc(C)c3n12
The survival of the first is lower: 93% for the first, 106% for the second.

First: CCOc1ccc(CNCCSc2nnnn2C)cc1OC
Second: COc1cc(CNCCSc2nnnn2C)ccc1OCc1ccccc1C
The survival of the first is higher: 65% for the first, 56% for the second.

First: COc1cc(CNCCSc2nnnn2C)ccc1OCc1c(F)cccc1Cl
Second: Cn1nnnc1SCCNCc1ccccc1OCc1ccc(Cl)cc1Cl
The survival of the first is lower: 58% for the first, 63% for the second.

Compared with `Cc1ccc(-c2ccc(CCC(=O)O)n2-c2cccc(O)c2)cc1`, `O=C(O)CCc1ccc(-c2ccccc2)n1-c1cccc(Br)c1` is lower in survival: 68% for the first, 65% for the second.

Compared with `COc1ccc(OC)c(NC(=O)Cn2c(CCC(=O)O)ccc2-c2ccccc2)c1`, `CCOc1ccccc1NC(=O)CN1C(=O)CC(c2ccc(C)c(C)c2)=Nc2ccccc21` is lower in survival: 103% for the first, 74% for the second.

Going from `Cc1cc(NC(=O)N2CC=C(c3c[nH]c4ccccc34)CC2)ccc1Br` to `Cc1ccc(CSc2nc3c([nH]c4ccccc43)c(=O)n2C)cc1`, the survival rises from 81% to 94%.

First: COC(=O)c1ccc(Nc2cc(=O)[nH]c(=O)[nH]2)cc1
Second: CCN(Cc1ccccc1)S(=O)(=O)c1ccc(F)c(C(=O)Nc2ccc(C(C)C)cc2)c1
The survival of the first is lower: 79% for the first, 101% for the second.

Compared with `Cc1ccc(Sc2ccc(N3CCC(C(=O)Nc4ccc(Cl)cc4)CC3)nn2)cc1`, `CN(Cc1ccccc1)S(=O)(=O)c1ccc(F)c(C(=O)Nc2cc(Cl)cc(Cl)c2)c1` is higher in survival: 72% for the first, 87% for the second.

`O=C(Nc1cc(C(F)(F)F)ccc1Cl)c1cc(S(=O)(=O)NCc2ccccc2)ccc1F` gave a survival of 55%.

For `COc1cc(NS(=O)(=O)c2cc3[nH]c(=O)[nH]c3cc2C)cc(OC)c1OC`, the survival was 37% (active).
With `COC(=O)c1c(NC(=O)COc2c(C)cccc2C)sc2c1CCCC2` the survival was 2% (active).
With `COC(=O)c1c(NC(=O)COc2c(C)ccc(C)c2C)sc2c1CCC(C)C2` (stereo not given) the survival was 22% (active).
`COC(=O)c1c(NC(=O)C(C)Oc2ccc(Cl)c(C)c2)sc(C)c1C` (stereo not given) was tested, and the survival was 15% (active).
With `CCCc1ccc(OC(C)C(=O)Nc2sc3c(c2C(=O)OC)CCCCC3)cc1` (stereo not given) the survival was 9% (active).
`COC(=O)c1c(NC(=O)c2c(OC)cccc2OC)sc2c1CCCC2` was tested, and the survival was 13% (active).
In the case of `CCCc1ccc(OCC(=O)Nc2sc3c(c2C(=O)OC)CCCCC3)cc1`, the survival is reported as 38% (active).
For `CCOC(=O)c1c(NC(=O)C(C)Oc2ccc(Cl)c(C)c2)sc2c1CCCC2` (stereo not given), the survival was 42% (active).
`Cc1ccccc1NC(=O)c1c(NC(=O)C(C)Oc2cccc(Cl)c2)sc2c1CCCC2` (stereo not given) was tested, and the survival was 40% (active).
For `COc1ccc(-c2cc(C(=O)Oc3ccc(C)c(C)c3)c3ccccc3n2)cc1`, the survival was 40% (active).
`COc1ccc(-c2cc(C(=O)Oc3cccc(C)c3C)c3ccccc3n2)cc1` was tested, and the survival was 31% (active).
For `COc1ccc(-c2cc(C(=O)Oc3ccc(Cl)cc3)c3ccccc3n2)cc1`, the survival was 49% (active).
For `COc1ccc(-c2cc(C(=O)Oc3ccc(C)cc3)c3ccccc3n2)cc1`, the survival was 11% (active).
For `CCOc1cc(CNCCSc2nnnn2C)ccc1OCc1ccc(Cl)cc1Cl`, the survival was -6% (active).
With `COc1cc(CNCCSc2nnnn2C)ccc1OCc1ccc(Cl)cc1Cl` the survival was 30% (active).
With `O=C(O)CCc1ccc(-c2ccc(Cl)cc2)n1-c1cccc(C(F)(F)F)c1` the survival was 23% (active).
`COC(=O)c1ccccc1NC(=O)Cn1c(CCC(=O)O)ccc1-c1ccc(C)cc1` was tested, and the survival was 45% (active).
For `COc1ccc(-c2ccc(CCC(=O)O)n2CC(=O)Nc2cccc(C(F)(F)F)c2)cc1`, the survival was 54% (active).
For `CCN(Cc1ccccc1)S(=O)(=O)c1ccc(F)c(C(=O)Nc2cc(C(F)(F)F)ccc2Cl)c1`, the survival was 17% (active).
For `CN(Cc1ccccc1)S(=O)(=O)c1ccc(F)c(C(=O)Nc2ccccc2C(F)(F)F)c1`, the survival was -5% (active).
